# Tests used:
# Experiment in all cases: DAPPL (digital affinity profiling via proximity ligation, sequencing); 10 mM Tris-HCl pH 7.5, 50 mM NaCl, 1 mM DTT, 4% glycerol, room temperature, 30 min; GST-TFs on glutathione beads, 16-mer random dsDNA library, 0.1% formaldehyde crosslink after washing; high values mean tight binding
# Conditions in all cases: protein: recombinant; tags: N-terminal GST; dsDNA, one strand shown
# FEV = target: T1, FEV (Homo sapiens, UniProt Q99581 1-238)
# T1 sequence: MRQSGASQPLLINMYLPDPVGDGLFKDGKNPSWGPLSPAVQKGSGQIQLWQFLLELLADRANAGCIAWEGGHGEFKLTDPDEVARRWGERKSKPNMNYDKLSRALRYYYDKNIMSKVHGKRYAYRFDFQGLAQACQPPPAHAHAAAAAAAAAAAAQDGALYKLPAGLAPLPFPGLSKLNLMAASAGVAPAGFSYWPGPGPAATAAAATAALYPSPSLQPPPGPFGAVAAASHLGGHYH
# Method in brief: (§1)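 After expression in yeast as GST fusions, human transcription factors were bound to glutathione beads, DNA-barcoded and mixed with a tag-only sample. The pools were incubated with 200 nmole of a 16-mer random double-stranded DNA library in Tris/NaCl/DTT/glycerol buffer (30 min, room temperature), washed and crosslinked with 0.1% formaldehyde. Proximity ligation with BsaI/T4 ligase ran for 1 h at 37 °C, before PCR amplification and sequencing on an Illumina NextSeq500. Binding signal is a hexamer's read frequency for a factor divided by its frequency for the tag-only sample.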
# ETV5 = ETV5 (Homo sapiens, UniProt P41161 1-510)
# Sequence of ETV5 (P41161 whole entry): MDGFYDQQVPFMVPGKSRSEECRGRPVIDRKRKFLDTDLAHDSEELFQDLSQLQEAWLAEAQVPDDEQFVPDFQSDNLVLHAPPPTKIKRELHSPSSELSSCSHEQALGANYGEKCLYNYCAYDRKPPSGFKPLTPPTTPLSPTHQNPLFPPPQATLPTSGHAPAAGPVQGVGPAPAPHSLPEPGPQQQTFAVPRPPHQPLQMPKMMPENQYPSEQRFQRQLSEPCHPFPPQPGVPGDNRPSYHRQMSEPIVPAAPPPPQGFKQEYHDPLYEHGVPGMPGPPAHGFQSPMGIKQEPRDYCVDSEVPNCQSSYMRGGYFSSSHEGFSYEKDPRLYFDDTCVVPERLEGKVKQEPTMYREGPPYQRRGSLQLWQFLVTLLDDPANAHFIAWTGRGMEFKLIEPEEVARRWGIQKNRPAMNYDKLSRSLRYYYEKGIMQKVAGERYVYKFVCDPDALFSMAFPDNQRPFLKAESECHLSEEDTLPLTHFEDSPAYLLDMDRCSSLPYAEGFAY
# Method in brief: as §1
# SPIC = target: T2, SPIC (Homo sapiens, UniProt Q8N5J4 1-248)
# T2 sequence: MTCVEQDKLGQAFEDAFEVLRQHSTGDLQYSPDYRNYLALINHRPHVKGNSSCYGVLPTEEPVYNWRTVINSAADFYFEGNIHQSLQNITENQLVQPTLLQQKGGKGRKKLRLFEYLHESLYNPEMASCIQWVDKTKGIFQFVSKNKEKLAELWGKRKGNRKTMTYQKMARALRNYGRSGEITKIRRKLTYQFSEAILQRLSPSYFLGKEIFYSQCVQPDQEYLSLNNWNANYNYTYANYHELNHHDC
# Method in brief: as §1
# ELF4 = ELF4 (Homo sapiens, UniProt Q99607 1-663)
# Sequence of ELF4 (Q99607 whole entry): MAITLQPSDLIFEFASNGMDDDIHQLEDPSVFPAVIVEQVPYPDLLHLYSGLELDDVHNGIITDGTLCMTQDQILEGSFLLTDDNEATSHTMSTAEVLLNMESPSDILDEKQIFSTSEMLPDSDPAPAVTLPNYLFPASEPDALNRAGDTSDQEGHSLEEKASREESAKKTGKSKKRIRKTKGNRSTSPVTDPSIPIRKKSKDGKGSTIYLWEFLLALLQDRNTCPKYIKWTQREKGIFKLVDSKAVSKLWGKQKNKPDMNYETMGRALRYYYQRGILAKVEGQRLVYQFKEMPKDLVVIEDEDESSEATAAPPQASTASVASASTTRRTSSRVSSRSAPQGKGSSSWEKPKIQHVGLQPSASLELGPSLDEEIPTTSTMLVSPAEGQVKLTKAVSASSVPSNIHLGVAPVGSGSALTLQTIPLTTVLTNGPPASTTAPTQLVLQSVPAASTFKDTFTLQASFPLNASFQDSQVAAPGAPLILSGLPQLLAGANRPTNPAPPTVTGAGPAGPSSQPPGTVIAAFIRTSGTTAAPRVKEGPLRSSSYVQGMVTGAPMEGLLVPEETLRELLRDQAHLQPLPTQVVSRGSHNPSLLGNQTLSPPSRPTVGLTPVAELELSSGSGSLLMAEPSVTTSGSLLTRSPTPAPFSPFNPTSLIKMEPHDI
# Method in brief: as §1
# ELK4 = target: T3, ELK4 (Homo sapiens, UniProt P28324-2 1-405)
# T3 sequence: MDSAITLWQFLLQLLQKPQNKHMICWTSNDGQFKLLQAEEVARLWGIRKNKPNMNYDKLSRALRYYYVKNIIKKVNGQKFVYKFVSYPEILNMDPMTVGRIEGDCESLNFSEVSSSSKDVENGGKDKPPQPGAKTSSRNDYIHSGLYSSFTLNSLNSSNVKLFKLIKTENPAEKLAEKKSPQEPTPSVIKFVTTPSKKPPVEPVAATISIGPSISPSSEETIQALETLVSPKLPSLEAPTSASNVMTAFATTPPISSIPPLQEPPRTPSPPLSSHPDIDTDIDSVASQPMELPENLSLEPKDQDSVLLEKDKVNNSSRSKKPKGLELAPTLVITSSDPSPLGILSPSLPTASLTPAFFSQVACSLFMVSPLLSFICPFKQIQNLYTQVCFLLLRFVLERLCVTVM
# Method in brief: as §1
# ETV2 = target: T4, ETV2 (Homo sapiens, UniProt O00321 1-342)
# T4 sequence: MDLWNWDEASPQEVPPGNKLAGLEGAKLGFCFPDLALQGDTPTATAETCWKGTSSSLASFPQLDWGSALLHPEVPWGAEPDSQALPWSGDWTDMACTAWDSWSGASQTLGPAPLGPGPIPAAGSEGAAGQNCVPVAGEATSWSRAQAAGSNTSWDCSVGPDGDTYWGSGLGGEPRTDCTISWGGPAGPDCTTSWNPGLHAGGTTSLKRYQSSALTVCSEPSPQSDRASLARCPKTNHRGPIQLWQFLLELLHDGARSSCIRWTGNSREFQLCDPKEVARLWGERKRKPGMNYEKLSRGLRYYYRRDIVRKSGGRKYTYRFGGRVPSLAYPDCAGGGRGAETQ
# Method in brief: as §1
# ELF3 = target: T5, ELF3 (Homo sapiens, UniProt P78545 1-371)
# T5 sequence: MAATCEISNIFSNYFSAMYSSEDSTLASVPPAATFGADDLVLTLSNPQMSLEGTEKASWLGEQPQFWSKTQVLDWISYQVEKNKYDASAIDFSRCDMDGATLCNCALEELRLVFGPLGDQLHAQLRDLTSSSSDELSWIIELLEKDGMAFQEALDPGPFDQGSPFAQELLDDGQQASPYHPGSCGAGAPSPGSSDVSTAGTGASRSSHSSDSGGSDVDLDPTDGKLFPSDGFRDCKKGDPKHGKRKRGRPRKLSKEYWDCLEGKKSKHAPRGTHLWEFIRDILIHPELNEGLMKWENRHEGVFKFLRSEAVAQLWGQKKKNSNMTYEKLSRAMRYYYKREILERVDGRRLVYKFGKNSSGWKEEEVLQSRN
# Method in brief: as §1
# ETV1 = ETV1 (Homo sapiens, UniProt P50549 1-477)
# Sequence of ETV1 (P50549 whole entry): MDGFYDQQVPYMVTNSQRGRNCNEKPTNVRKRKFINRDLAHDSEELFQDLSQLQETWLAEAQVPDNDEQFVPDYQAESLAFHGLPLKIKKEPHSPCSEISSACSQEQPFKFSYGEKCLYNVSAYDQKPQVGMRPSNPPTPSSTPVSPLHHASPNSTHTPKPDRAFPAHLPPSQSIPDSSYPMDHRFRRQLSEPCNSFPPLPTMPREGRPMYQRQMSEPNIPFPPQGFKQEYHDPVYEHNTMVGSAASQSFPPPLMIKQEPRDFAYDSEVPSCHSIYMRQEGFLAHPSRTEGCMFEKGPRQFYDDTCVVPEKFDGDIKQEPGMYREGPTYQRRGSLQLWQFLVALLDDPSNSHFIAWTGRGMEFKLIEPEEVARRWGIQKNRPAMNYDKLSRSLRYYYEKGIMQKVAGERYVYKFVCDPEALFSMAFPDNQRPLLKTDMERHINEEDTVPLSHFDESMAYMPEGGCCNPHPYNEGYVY
# Method in brief: as §1
# ERF = target: T6, ERF (Homo sapiens, UniProt P50548 1-548)
# T6 sequence: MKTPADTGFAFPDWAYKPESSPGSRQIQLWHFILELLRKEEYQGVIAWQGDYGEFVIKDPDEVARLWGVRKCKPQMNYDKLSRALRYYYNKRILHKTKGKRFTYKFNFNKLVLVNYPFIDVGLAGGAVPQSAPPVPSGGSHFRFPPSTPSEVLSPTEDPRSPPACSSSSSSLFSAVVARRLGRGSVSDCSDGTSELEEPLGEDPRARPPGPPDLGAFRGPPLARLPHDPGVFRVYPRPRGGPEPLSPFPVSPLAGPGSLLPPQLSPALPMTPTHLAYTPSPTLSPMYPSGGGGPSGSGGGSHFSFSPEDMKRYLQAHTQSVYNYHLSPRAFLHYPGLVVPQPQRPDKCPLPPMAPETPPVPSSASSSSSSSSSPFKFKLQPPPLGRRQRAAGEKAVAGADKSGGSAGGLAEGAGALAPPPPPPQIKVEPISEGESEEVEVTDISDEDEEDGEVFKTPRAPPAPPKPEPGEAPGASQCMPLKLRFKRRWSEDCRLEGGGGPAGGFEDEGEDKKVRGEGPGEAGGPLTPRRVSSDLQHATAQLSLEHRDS
# Method in brief: as §1
# ETV3L = target: T7, ETV3L (Homo sapiens, UniProt Q6ZN32 1-361)
# T7 sequence: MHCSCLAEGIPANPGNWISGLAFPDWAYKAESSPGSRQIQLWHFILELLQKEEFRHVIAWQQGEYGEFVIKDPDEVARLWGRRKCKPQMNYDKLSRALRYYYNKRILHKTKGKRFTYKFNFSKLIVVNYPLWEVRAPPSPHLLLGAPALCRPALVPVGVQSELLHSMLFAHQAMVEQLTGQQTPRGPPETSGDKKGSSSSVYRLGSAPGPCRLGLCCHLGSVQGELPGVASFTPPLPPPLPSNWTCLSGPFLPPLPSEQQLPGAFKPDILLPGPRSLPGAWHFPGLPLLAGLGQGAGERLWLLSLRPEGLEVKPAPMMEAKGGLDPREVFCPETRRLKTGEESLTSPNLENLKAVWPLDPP
# Method in brief: as §1
# ETS2 = target: T8, ETS2 (Homo sapiens, UniProt P15036 1-469)
# T8 sequence: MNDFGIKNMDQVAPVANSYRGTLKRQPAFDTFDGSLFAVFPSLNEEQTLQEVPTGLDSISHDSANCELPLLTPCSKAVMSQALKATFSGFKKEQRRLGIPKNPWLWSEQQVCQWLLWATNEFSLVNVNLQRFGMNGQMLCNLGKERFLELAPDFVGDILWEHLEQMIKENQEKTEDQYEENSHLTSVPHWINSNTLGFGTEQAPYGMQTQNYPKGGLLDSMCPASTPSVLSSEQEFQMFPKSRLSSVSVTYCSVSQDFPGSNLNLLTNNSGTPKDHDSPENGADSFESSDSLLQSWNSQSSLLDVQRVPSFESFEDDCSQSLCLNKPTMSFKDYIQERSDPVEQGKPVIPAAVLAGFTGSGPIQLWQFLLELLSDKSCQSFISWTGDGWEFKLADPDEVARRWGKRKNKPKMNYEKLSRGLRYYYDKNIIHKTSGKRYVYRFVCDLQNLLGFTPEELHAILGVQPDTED
# Method in brief: as §1
# SPDEF = target: T9, SPDEF (Homo sapiens, UniProt O95238 1-335)
# T9 sequence: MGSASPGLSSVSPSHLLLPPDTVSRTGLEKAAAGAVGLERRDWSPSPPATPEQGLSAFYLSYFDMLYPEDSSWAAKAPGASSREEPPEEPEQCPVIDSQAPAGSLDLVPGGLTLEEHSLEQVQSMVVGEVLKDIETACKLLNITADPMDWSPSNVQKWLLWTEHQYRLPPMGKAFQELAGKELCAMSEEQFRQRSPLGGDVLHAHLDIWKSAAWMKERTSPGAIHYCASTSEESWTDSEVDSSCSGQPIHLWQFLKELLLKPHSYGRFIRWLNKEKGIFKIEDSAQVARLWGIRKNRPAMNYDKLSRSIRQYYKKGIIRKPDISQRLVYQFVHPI
# Method in brief: as §1
# ETV7 = target: T10, ETV7 (Homo sapiens, UniProt Q9Y603 1-341)
# T10 sequence: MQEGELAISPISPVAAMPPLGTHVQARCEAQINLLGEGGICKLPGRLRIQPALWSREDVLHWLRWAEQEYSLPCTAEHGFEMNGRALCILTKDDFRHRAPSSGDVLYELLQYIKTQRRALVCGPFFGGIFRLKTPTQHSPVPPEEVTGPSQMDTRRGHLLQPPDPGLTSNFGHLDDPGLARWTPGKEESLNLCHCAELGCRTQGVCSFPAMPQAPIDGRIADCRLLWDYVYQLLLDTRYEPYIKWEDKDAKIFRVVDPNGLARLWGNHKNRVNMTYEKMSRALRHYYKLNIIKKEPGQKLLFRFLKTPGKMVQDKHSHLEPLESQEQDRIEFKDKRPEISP
# Method in brief: as §1
# ELF5 = target: T11, ELF5 (Homo sapiens, UniProt Q9UKW6-2 1-255)
# T11 sequence: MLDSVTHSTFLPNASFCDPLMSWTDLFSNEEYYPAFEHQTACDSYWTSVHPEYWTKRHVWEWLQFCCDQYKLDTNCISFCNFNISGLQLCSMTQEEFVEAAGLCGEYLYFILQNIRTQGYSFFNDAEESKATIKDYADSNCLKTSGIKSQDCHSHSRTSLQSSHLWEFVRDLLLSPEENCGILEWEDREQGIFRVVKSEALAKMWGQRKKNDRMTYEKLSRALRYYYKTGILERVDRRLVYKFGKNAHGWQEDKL
# Method in brief: as §1
# ETV3 = target: T12, ETV3 (Homo sapiens, UniProt P41162-2 1-143)
# T12 sequence: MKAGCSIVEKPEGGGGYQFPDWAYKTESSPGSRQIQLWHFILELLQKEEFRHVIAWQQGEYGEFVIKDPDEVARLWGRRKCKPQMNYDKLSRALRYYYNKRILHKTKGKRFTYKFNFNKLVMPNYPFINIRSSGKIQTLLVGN
# Method in brief: as §1
# ETV6 = ETV6 (Homo sapiens, UniProt P41212 1-452)
# Sequence of ETV6 (P41212 whole entry): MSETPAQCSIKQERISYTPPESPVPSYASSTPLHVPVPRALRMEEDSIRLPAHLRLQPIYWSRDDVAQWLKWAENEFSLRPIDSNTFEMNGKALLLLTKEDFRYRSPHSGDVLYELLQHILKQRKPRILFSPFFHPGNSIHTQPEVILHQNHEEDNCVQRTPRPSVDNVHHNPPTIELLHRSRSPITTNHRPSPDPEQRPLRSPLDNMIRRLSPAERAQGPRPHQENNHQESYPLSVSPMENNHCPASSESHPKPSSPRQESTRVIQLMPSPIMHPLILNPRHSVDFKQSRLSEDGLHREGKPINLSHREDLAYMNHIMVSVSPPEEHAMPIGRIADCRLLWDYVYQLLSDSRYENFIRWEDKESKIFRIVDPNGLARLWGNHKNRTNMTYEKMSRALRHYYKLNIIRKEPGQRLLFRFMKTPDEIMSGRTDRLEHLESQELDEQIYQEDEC
# Method in brief: as §1
Sequence,binding signal (FEV),binding signal (ETV5),binding signal (SPIC),binding signal (ELF4),binding signal (ELK4),binding signal (ETV2),binding signal (ELF3),binding signal (ETV1),binding signal (ERF),binding signal (ETV3L),binding signal (ETS2),binding signal (SPDEF),binding signal (ETV7),binding signal (ELF5),binding signal (ETV3),binding signal (ETV6)
ACACAC,"1.18 fold enrichment (6-mer frequency, TF over GST control)","1.15 fold enrichment (6-mer frequency, TF over GST control)","1.23 fold enrichment (6-mer frequency, TF over GST control)","1.21 fold enrichment (6-mer frequency, TF over GST control)","1.21 fold enrichment (6-mer frequency, TF over GST control)","1.33 fold enrichment (6-mer frequency, TF over GST control)","1.23 fold enrichment (6-mer frequency, TF over GST control)","1.17 fold enrichment (6-mer frequency, TF over GST control)","1.14 fold enrichment (6-mer frequency, TF over GST control)","1.15 fold enrichment (6-mer frequency, TF over GST control)","1.17 fold enrichment (6-mer frequency, TF over GST control)","1.14 fold enrichment (6-mer frequency, TF over GST control)","1.19 fold enrichment (6-mer frequency, TF over GST control)","1.16 fold enrichment (6-mer frequency, TF over GST control)","1.18 fold enrichment (6-mer frequency, TF over GST control)","1.21 fold enrichment (6-mer frequency, TF over GST control)"
GCACAT,"1.23 fold enrichment (6-mer frequency, TF over GST control)","1.2 fold enrichment (6-mer frequency, TF over GST control)","1.14 fold enrichment (6-mer frequency, TF over GST control)","1.12 fold enrichment (6-mer frequency, TF over GST control)","1.06 fold enrichment (6-mer frequency, TF over GST control)","1.09 fold enrichment (6-mer frequency, TF over GST control)","1.11 fold enrichment (6-mer frequency, TF over GST control)","1.1 fold enrichment (6-mer frequency, TF over GST control)","1.2 fold enrichment (6-mer frequency, TF over GST control)","1.19 fold enrichment (6-mer frequency, TF over GST control)","1.12 fold enrichment (6-mer frequency, TF over GST control)","1.28 fold enrichment (6-mer frequency, TF over GST control)","1.07 fold enrichment (6-mer frequency, TF over GST control)","1.1 fold enrichment (6-mer frequency, TF over GST control)","1.15 fold enrichment (6-mer frequency, TF over GST control)","1.14 fold enrichment (6-mer frequency, TF over GST control)"

# — article PMC7862700, “An all-to-all approach to the identification of sequence-specific readers for epigenetic DNA modifications on cytosine”
